Source: PubChem (several laboratories)
An excerpt weighted towards active compounds, which were near 2.1% of everything screened.
aSyn UTR inh = 5' untranslated region of α-synuclein, MLPCN primary screen | alpha-synuclein 5'UTR reporter, inhibitor activity | inhibition, % (tested at 7.5 µM) | actives 0.82% (n = 300,000) | AID 1813; in the data active = inhibition above about 60%;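 also: H4 neuroglioblastoma cells stably carrying SNCA 5'UTR luciferase fusion; 0% = DMSO wells and 100% = positive control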
KLF5 inh = kruppel-like factor 5 inhibition; DLD-1 KLF5 promoter-luciferase reporter, luminescence; inhibition, % at 5 µM; actives 0.23% (n = 290,000); AID 1700;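 active = inhibition above a per-plate limit of that plate's mean compound inhibition plus 3 SD, cut at about 60% in these data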;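 also: 0% = DMSO wells and 100% = LY294002 at 200 µM; higher means less KLF5 promoter-driven luciferase light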
Ba/F3 V617F tox = reduce viability of Ba/F3 cells dependent on JAK2V617F; Ba/F3 EpoR-JAK2V617F viability, ATP luminescence; inhibition, % at 5.6 µM; actives 1.1% (n = 220,000);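 active = inhibition above the campaign mean plus 3 SD over all tested compounds, cut at about 24% in these data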;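 also: cytokine-independent growth of Ba/F3 cells driven by EpoR plus mutant JAK2; 0% = DMSO-treated cells and 100% = JAK inhibitor I control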
APP transl inh = APP translation inhibition. inhibition, % at 2 µM. SH-SY5Y APP 5'UTR-luciferase reporter, luminescence. actives 0.82% (n = 190,000);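 active = inhibition above a set limit, derived from the sample mean plus 3 SD, cut at about 45% in these data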
IEC-6 tox = kills IEC-6 intestinal cells in KLF5 counter-screen; IEC-6 cytotoxicity, luminescence viability; inhibition, % at 5 µM; actives 0.78% (n = 290,000); in the data active = inhibition above about 22%;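 also: 0% = plate median of test compound wells and 100% = cytotoxic reference compound wells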
BaF3 tox = reduces parental Ba/F3 cell viability, JAK2V617F counter-screen; CellTiter-Glo ATP luminescence; inhibition, % at 5.6 µM; actives 1.1% (n = 220,000);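 active = inhibition above a per-campaign cutoff, the mean inhibition of all tested compounds plus 3 SD, cut at about 27% in these data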;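 also: 0% = DMSO wells and 100% = JAK Inhibitor I control wells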
* hit, by the source's call; / = not tested or not shown; ! = not confirmed by another sample.

SMILES	aSyn UTR inh	KLF5 inh	Ba/F3 V617F tox	APP transl inh	IEC-6 tox	BaF3 tox
CCn1cc(C(=O)NCCN(C)C)c(=O)c2cc(F)c(N3CCN(C)CC3)cc21	6.2	-24.8	/	/	1.4	/
C=CCn1c(Cc2cccs2)nnc1SCC(=O)Nc1ccc(C(=O)OCC)cc1	-8.8	-12.8	0.2	47.4*	-1.3	0.2
Cc1cccc(NS(=O)(=O)c2ccc(-n3cccn3)cc2)c1C	-23.4	-18.4	/	/	-2.1	/
Cc1ccc(-n2ncc3c(NCCCN4CCCC4=O)ncnc32)c(C)c1	-12.0	-9.9	0.7	1.8	-4.6	47.1*
CC(C(=O)N(C)c1ccccc1)N1CCN(C(=O)c2ccccc2)CC1 (stereo unspecified)	11.7	-24.7	/	/	5.0	/
O=C1NC2(CCCCC2)C(=O)N1CC(=O)N(Cc1ccccc1)c1ccccc1	3.9	-9.0	/	/	0.4	/
CCN(CC)CCCNC(=S)N1CCN(c2nc(-c3ccc(F)cc3)cs2)CC1	132.8*	-10.2	/	/	8.6	/
O=C(O)CC1S/C(=N/N=C/C=C/c2ccccc2)NC1=O (stereo unspecified)	-6.7	-31.6	3.3	2.6	9.9	97.3*!
COc1ccc(-c2nnc3n2-c2ccccc2SC3)cc1OC	10.9	-6.0	1.6	-3.8	-2.4	4.1
CCN(CC)CCCNc1ccc(-c2nnc(-c3ccc(OCC(C)C)cc3)o2)cn1	120.7*	-23.1	/	/	5.6	/
Cc1cccc(N2CCN(C(=S)Nc3ccc4nc(N5CCN(C)CC5)cc(C)c4c3)CC2)c1C	95.2*	-24.1	-2.0	86.9*	-1.1	2.5
CCOC(=O)C1=C(Cc2ccc(C)cc2)C(=O)c2ccccc2C1=O	-65.4	-26.3	1.1	-0.3	0.9	4.8
COc1cnc(-c2ccccn2)nc1Oc1ccccc1	-47.5	-7.9	-3.4	8.3	0.1	7.2
CCNc1nc2c(c(=O)n(C)c(=O)n2C)n1Cc1ccc(Cl)cc1	-10.8	1.3	/	/	-2.6	/
CCCOc1ccc(C(=O)NNC(=S)NC(C)=O)cc1	67.7*	-0.3	2.8	-4.1	6.1	4.5
O=C(Nc1ccc(N2CCN(Cc3ccccc3F)CC2)cc1)c1ccccc1[N+](=O)[O-]	19.7	-4.8	-2.9	6.5	-2.3	5.2
Cc1nn(C(C)C(=O)NCc2ccco2)c(C)c1[N+](=O)[O-] (stereo unspecified)	4.3	-2.4	-1.6	3.1	-4.3	-0.5
N#Cc1c(NC(=O)CCCC(=O)O)sc2c1CCCCC2	90.3*	-37.4	-4.4	46.0*	-5.2	-0.2
O=C(Nc1ccccc1Cl)C1CCCN(c2ncnc3c2nc2n3CCCCC2)C1 (stereo unspecified)	5.0	-14.8	/	/	-8.8	/
Cc1ccc(S(=O)(=O)NCC(=O)N2CCOCCOCCOCC2)cc1	11.9	-32.0	/	/	4.6	/
Cc1oncc1C(=O)N1CCCC(CO)(Cc2ccc(F)cc2F)C1 (stereo unspecified)	-14.5	-32.0	/	/	-0.6	/
C=CCNC(=O)COc1coc(CN2CCN(C(=O)c3ccco3)CC2)cc1=O	-2.4	/	/	/	/	/
CCN(Cc1ccncc1)C(=S)Nc1ccc(Cl)cc1	6.5	14.9	24.0*	-11.8	2.1	26.9*
CSCc1cc(N(C)c2ccccc2)nc(-c2ccccc2)n1	7.8	-30.1	/	/	-0.1	/
CS(=O)(=O)c1nc(S(=O)(=O)c2ccc(Cl)cc2)c(N2CCOCC2)s1	-74.9	-49.1	/	/	-14.2	/
SMILES	aSyn UTR inh	KLF5 inh	Ba/F3 V617F tox	APP transl inh	IEC-6 tox	BaF3 tox
CCOC(=O)c1ccc(NC(=O)c2nc(SC)ncc2Cl)cc1	-5.0	-17.8	/	/	-4.6	/
COc1cnc(-c2ccccn2)nc1N(C)c1ccccc1	88.6*	-42.5	/	/	15.1	/
COC(=O)CCC(=O)NC(=S)Nc1ccc(S(=O)(=O)Nc2cc(OC)nc(OC)n2)cc1	-35.3	-10.3	0.0	-8.3	-0.3	4.7
CCN1CCN(Cc2ccc(NC(=O)c3ccc(C)c(NC(=O)c4c[nH]c5cc(C(F)(F)F)ccc5c4=O)c3)cc2C(F)(F)F)CC1	112.6*	/	/	/	/	/
Cc1ccc(C(=O)Nc2ccc3ccccc3c2)cc1	66.0*	71.6*	/	/	0.2	/
CCSc1nc2sc3c(c2c(=O)n1-c1ccc(OC)cc1)CCN(C)C3	3.6	-17.9	13.3	/	-6.2	38.2*
COc1ccc(C(=O)/C=C2/c3ccccc3CC(C)(C)N2C)cc1	-18.6	4.0	3.5	47.9*	13.4	4.4
Fc1cc(F)cc(NC(=S)N2CCN(c3ncccn3)CC2)c1	7.5	-1.3	35.9*	4.7	3.4	27.2*
